# Compounds with a hit are over-represented: about 5.1% of the library has one in this group of screens.
# MPTP block: blocks calcium-induced mitochondrial swelling; isolated mouse mitochondria, Ca2+ swelling absorbance, 30 min; inhibition, % at 10 µM; hit rate 1.4% among 360,000;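 active means inhibition of 50% or more, scaled per plate between neutral and stimulator controls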;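 further: 0% = DMSO wells given calcium and 100% = 1 mM EGTA wells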
# CRFBP-R2 agonist: CRF-BP/CRF-R2 complex agonism | HEK293 CRF-R2/CRF-BP, calcium dye fluorescence (FLIPR); percent of saturating CRF peptide response | activation, % at 13.2 µM | hit rate 0.46% among 350,000 | AID 588473;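 active means activation of at least 50%, plus an integration ratio under a set limit after plate pattern correction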;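 further: plate controls were neutral control wells without compound for no effect and CRF at EC100 for full effect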
# TMEM16A act: mouse TMEM16A channel activation, primary screen; Q8BHY3; HEK293 TMEM16A/YFP-H148Q/I152L, iodide quench fluorescence; stronger effect = lower value; B-score at 10 µM; hit rate 0.3% among 340,000; AID 623877;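 active means fluorescence-ratio B-score plate-corrected deviation score at least 3 library SD below zero, with starting fluorescence score within 5 deviations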;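 further: channel opened by trigger with iodide after compound preincubation; score built on the fluorescence ratio of max minus min over baseline; more negative score means more quench and so TMEM16A activation or potentiation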
# CRFBP-R2 block: antagonists of CRF-binding protein/CRF-R2 receptor complex | HEK293 CRF-R2/CRF-BP, CRF-induced calcium fluorescence | inhibition, % at 11.8 µM | hit rate 0.59% among 350,000 | AID 588475;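 active means inhibition of the ligand-induced calcium signal above about 50% at the single tested concentration, limit read from the data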
# ANO1 block: mouse TMEM16A channel inhibition, primary screen | AID 588511 | normalized B-score (activity score, 25-100; higher = stronger inhibition) at 10 µM | HEK293 TMEM16A/YFP iodide influx fluorescence, ionomycin | hit rate 1.2% among 310,000 | Q8BHY3;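 active means ratio plate-corrected score three or more library SD toward inhibition, starting fluorescence score within five deviations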;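 further: score derived from kinetic fluorescence span divided by baseline fluorescence per well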
# NR3A LBD binder: modulates the human NR3A ligand-binding domain; NR3A LBD differential scanning fluorimetry, Tm shift; 0% = protein alone, 100% = glycine-bound protein; Tm shift relative to glycine control, % at 25 µM; hit rate 2.5% among 340,000; AID 1259313;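 active means melting temperature shift of at least 10% of the positive control shift, at one fixed dose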
# MPTP counter: Rhodamine 123 counter-screen of mitochondrial pore hits; shares compounds with MPTP block; isolated mitochondria, membrane potential, Rhodamine 123 fluorescence; inhibition, % at 10 µM; hit rate 78% among 5,000; in the data active means inhibition above about 22%;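 further: 0% = DMSO vehicle and 100% = positive control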
# MPTP swell DR: dose response confirmation of mitochondrial permeability transition pore inhibitors; shares compounds with MPTP block; isolated mitochondria swelling, absorbance; IC50, µM; hit rate 58% among 780; AID 651561; in the data active means IC50 below about 20 µM
# MPTP counter DR: MPTP inhibitor counter-screen activity, dose response | shares compounds with MPTP block | hit rate 49% among 780 | AID 651564 | IC50, µM | isolated mitochondria counterscreen, fluorescence read-out; in the data active means IC50 below about 80 µM
# Numbers without * were called inactive; i = inactive; · = no result given.
SMILES,MPTP block,CRFBP-R2 agonist,TMEM16A act,CRFBP-R2 block,ANO1 block,NR3A LBD binder,MPTP counter,others
CN(C)c1ccc(C(=O)/C=C/c2cccnc2)cc1,0,-2,i,4,i,-1,·,
CCOC(=O)N1CCN(S(=O)(=O)c2ccc3c(c2)CCN3C(=O)C2CCC2)CC1,-3,-1,i,3,i,2,·,
C[C@H](CO)N1C[C@H](C)[C@@H](CN(C)Cc2cncnc2)Oc2cc(Br)ccc2S1(=O)=O,0,-1,·,5,·,·,·,
C=CC(C)(C)c1c(O)c(CC=C(C)C)c(O)c2c(=O)c3ccc(O)c(O)c3oc12,85*,-2,i,7,100*,33*,40*,
O=C(CSc1ccc(C(F)(F)F)cc1[N+](=O)[O-])Nc1ccccc1,59*,0,i,-27,i,-2,61*,
CCOC(=O)c1c(/N=C/c2cccc(C)c2O)sc2c1CCN(C)C2,71*,0,i,-7,i,-6,-16,
Cc1cccc(OCc2nnc(SCC(=O)Nc3ccc(N4CCOCC4)cc3)o2)c1,0,8,i,-20,i,4,·,
O=C(Nc1cccs1)Nc1ccc(Br)cc1F,82*,10,i,-7,i,21*,80*,
Cc1ccc(CN(Cc2cc3cccc(C)c3[nH]c2=O)C(=S)NCCCN(C)C)cc1,65*,44,i,-69,i,-1,-13,MPTP swell DR=12*;MPTP counter DR=>80
CCOc1ccccc1OCCC(=O)Nc1ccc(F)c(Cl)c1,2,-4,i,-9,i,-3,·,
Cc1cc(C(=O)N2CCC2(C)C(=O)NS(=O)(=O)c2cccc(Cl)c2)nn1C (stereo unspecified),0,·,·,·,·,·,·,
Cc1cc(Nc2cccc(Br)c2)c2ccccc2n1,83*,0,i,-3,i,-2,75*,
CC1C(=O)N(Cc2cn(CCC3OCCO3)nn2)CCS(=O)(=O)N1Cc1ccc(-c2ccc(F)nc2)cc1 (stereo unspecified),-1,-1,·,-14,·,·,·,
COC(=O)C1=C(C)NC(C)=C(C(=O)OC)C1c1ccc(-c2cccc(Cl)c2Cl)o1,82*,2,i,9,i,10,2,MPTP swell DR=>100;MPTP counter DR=>80
CCCn1c(SCC(=O)Nc2nc3ccccc3s2)nc2c1c(=O)n(C)c(=O)n2C,85*,0,i,-13,i,3,0,MPTP swell DR=19*;MPTP counter DR=14*
O=C(Nc1ccc(F)cc1)Nc1nnc(Cc2ccccc2)s1,19,0,i,2,i,-3,·,
CCCCCC(=O)N1C[C@H](O)[C@@H](n2cc(C3CC3)nn2)C[C@@H]1c1ccc(Cl)cc1,1,1,·,9,·,·,·,
Cc1nn(S(=O)(=O)c2ccc(Cl)cc2)c(C)c1Sc1ccc([N+](=O)[O-])cc1,61*,2,i,30,i,1,41*,
O=C(Nc1ccc(Cl)cc1)Nc1csc([N+](=O)[O-])c1,79*,35,i,31,i,33*,78*,
OC(CNCc1ccc(Cl)cc1)(c1ccccc1)c1ccc(F)cc1 (stereo unspecified),73*,0,i,-23,i,-2,13,MPTP swell DR=18*;MPTP counter DR=25*
CCOC(=O)C1(CCOC)CCN(Cc2cccc(OCc3ccccc3)c2)CC1,55*,2,i,-5,i,-2,10,MPTP swell DR=15*;MPTP counter DR=26*
Cc1ccc(S(=O)(=O)N(C)C)cc1NC(=S)NC(C)CCC(C)C (stereo unspecified),57*,11,i,-40,i,-25,73*,
CCn1cc(CN2CCCC(C(=O)c3ccc(-c4ccccc4)cc3)C2)cn1 (stereo unspecified),58*,-2,i,-118,i,0,4,MPTP swell DR=19*;MPTP counter DR=26*
CC1CCc2c(sc(NC(=O)c3nc4ncccn4n3)c2C#N)C1 (stereo unspecified),2,0,i,4,i,1,·,
O=C(NCCC(=O)N1CCCCCCC1)c1ccc(Cl)cc1,-2,-1,i,-19,i,2,·,
SMILES,MPTP block,CRFBP-R2 agonist,TMEM16A act,CRFBP-R2 block,ANO1 block,NR3A LBD binder,MPTP counter,others
Cc1ccc(C)c(N2N=C(C(=O)OCc3nnc(-c4ccccc4Br)o3)CCC2=O)c1,-2,1,·,-8,·,·,·,
CCOC(=O)CC1CCCCN1C(=O)CCCn1nnnc1CN1CCC(C)CC1 (stereo unspecified),1,2,i,2,i,1,·,
O=C(/C=C/c1ccc(F)cc1)c1ccc(N2CCOCC2)cc1,2,2,i,10,i,-1,·,
Cc1ccc(S(=O)(=O)/N=C2/NC(=O)/C(=C/c3ccc(Br)o3)S2)cc1,53*,-2,i,55*,25*,-13,68*,
COc1ccc(-c2[nH]c(-c3cc(OC)c4c(c3)OCO4)nc2-c2ccccc2)cc1,95*,-1,i,15,i,2,69*,
CCCCCCC(C)NC(=S)Nc1cc(S(=O)(=O)N(C)C)ccc1C (stereo unspecified),64*,-2,i,-16,i,1,79*,
CC(NC(=S)NCc1ccc(F)cc1)C12CC3CC(CC(C3)C1)C2 (stereo unspecified),80*,15,i,-18,i,4,90*,
O=C(Nc1cccc([N+](=O)[O-])c1)ONC1=NCCCCC1,68*,1,i,4,i,0,77*,
CCOc1ccc(OCC)c(NC(=O)CSc2nc3ccccc3c(=O)n2C)c1,93*,2,i,-31,i,-4,75*,
CC(=O)Nc1nc2ccc(NC(=O)c3ccco3)cc2s1,1,0,i,13,i,-8,·,
Cc1oc(S(=O)(=O)N2CCCCC2)cc1NC(=O)Nc1ccc(F)cc1,77*,4,i,6,i,0,87*,
CC1CCN(C(=O)COC(=O)c2cc([N+](=O)[O-])ccc2N2CCOCC2)CC1,0,0,i,6,i,-1,·,
COc1ccc(NS(=O)(=O)c2ccc(N3CCOCC3)c(NC(=O)c3ccco3)c2)cc1,3,-4,i,2,i,-2,·,
O=C(NCc1ccc(F)cc1)c1cc2c(s1)CS(=O)(=O)C2,-3,-1,i,7,i,3,·,
CCOC(=O)Cc1ccc(Nc2nc(NCc3ccccc3)nc3ccsc23)cc1,2,·,·,·,·,·,·,
CC(=O)c1c(C)[nH]c(C(=O)CN2C(=O)NC(C)(c3ccc4c(c3)OCO4)C2=O)c1C (stereo unspecified),-1,5,i,-41,i,1,·,
CCc1cc(C(=O)OC)c(NC(=O)CCC(=O)O)s1,0,2,i,12,i,1,·,
CCCc1cc(=O)oc2cc(OCc3cc(OC)c(OC)c(OC)c3)c(Cl)cc12,9,0,i,10,i,5,·,
CC(C)(C)c1ccc(COC(=O)Nc2ccc(F)cc2)cc1,4,0,i,-18,i,0,·,
O=C(Nc1ccccc1C(=O)O)c1cccc(NS(=O)(=O)c2ccc(Br)cc2)c1,0,-2,i,16,i,8,·,
CCC1CCCCN1C(=O)c1cccc(S(=O)(=O)Nc2cc(C(F)(F)F)ccc2Cl)c1 (stereo unspecified),74*,1,i,-4,25*,4,81*,

# Source: PubChem (several laboratories)
